Assay results as given in the supplement of paper PMC6555819.

Legend:
Test in all cases: PBM binding z-score (relative to random genomic background probes); higher = stronger binding; sequences stand for … in GC…GCGATTGACAGCGTAGAATGAAGG
[1] = tested on: FXR:RXRa (NR concentration 270 nM, RXRa partner concentration 90 nM)
In short: (§1)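 Each nuclear receptor dimer, without ligand, was incubated for 1 h on custom Agilent 4×180K protein-binding microarrays. Binding was detected with antibodies against each partner (one per run), and scanned fluorescence was regression-normalized. The binding z-scores are referenced to random human genomic background probes.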

[2] = tested on: LXRa:RXRa (NR concentration 270 nM, RXRa partner concentration 90 nM)
In short: as §1

[3] = tested on: LXRa homodimer (NR concentration 270 nM)
In short: as §1

[4] = tested on: LXRb:RXRa (NR concentration 270 nM, RXRa partner concentration 90 nM)
In short: as §1

[5] = tested on: LXRb homodimer (NR concentration 270 nM)
In short: as §1

[6] = tested on: PPARa:RXRa (NR concentration 270 nM, RXRa partner concentration 90 nM)
In short: as §1

[7] = tested on: PPARg:RXRa (NR concentration 180 nM, RXRa partner concentration 90 nM)
In short: as §1

[8] = tested on: PPARg:RXRa 270nM:90nM, anti-RXR (NR concentration 270 nM, RXRa partner concentration 90 nM)
In short: as §1

[9] = tested on: PPARg:RXRa 30nM:10nM, anti-RXR (NR concentration 30 nM, RXRa partner concentration 10 nM)
In short: as §1

[10] = tested on: PPARg:RXRa 90nM:30nM, anti-RXR (NR concentration 90 nM, RXRa partner concentration 30 nM)
In short: as §1

Row | Sequence | PBM binding z-score [1] | PBM binding z-score [2] | PBM binding z-score [3] | PBM binding z-score [4] | PBM binding z-score [5] | PBM binding z-score [6] | PBM binding z-score [7] | PBM binding z-score [8] | PBM binding z-score [9] | PBM binding z-score [10]
1 | ATATGCAGGTTATCGGGTCATTCAGTTTGCGCAT | 3.37 | 3.44 | 1.57 | 3.03 | 0.832 | 4.13 | 4.45 | 4.25 | 1.56 | 3.42
2 | CCTACTGGGTCATTCAGAGGTCATTGATCATATG | 5.47 | 6.23 | 6.38 | 5.36 | 1.42 | 5.41 | 6.55 | 5.9 | 3.21 | 5.33
3 | CCTTACGGGTCACTGACAGGTCATAGCATTTGGA | 5.83 | 5.72 | 2.3 | 4.51 | -0.00143 | 5.36 | 4.81 | 5.35 | 2.02 | 4.03
4 | ATATGTCGGTTAGGGTCATTCAGAAAGTAGGGAA | 4.73 | 3.97 | 1.11 | 4.09 | 2.21 | 4.78 | 3.57 | 3.71 | 1.57 | 3.07
5 | ATATGTAGGTTATGGTCATTCAGAAAGTAGGGAA | 1.06 | 1.36 | 0.432 | 1.37 | 0.916 | 3.29 | 4.98 | 4.06 | 2.18 | 3.32
6 | AGTCAAAGTTCAGGACGAGGTACCGTAAAGCACG | 3.73 | 3.6 | 1.07 | 1.66 | 0.243 | 3.21 | 4.19 | 4.86 | 1.63 | 3.51
7 | CCTAGTTGGTCAAGCTCACACACGCTATAGGTAC | 0.0686 | 0.299 | 0.418 | 0.309 | 0.719 | 0.0262 | 0.838 | 0.282 | 0.0303 | 0.00108
8 | CCTACTGGGCCACGAAAGGTCCTTGATTCAGTGA | -0.183 | -0.157 | -0.498 | -0.372 | -0.947 | 1.21 | 1.24 | 1.23 | -0.391 | 0.635
9 | CGTCAAAGTTCAACTAAGGTAACTTAAAGCACGC | 7.38 | 6.11 | 4.42 | 4.16 | 1.95 | 5.47 | 5.21 | 5.69 | 2.4 | 4.39
10 | CGAACTAGGTCACAGGACAGTGAAAGGCGACGTA | 4.05 | 2.67 | -0.102 | 1.78 | -0.469 | 5.21 | 8.8 | 7.37 | 4.65 | 7.31
11 | TGAATGAAGTTAAAGATCAGGGAACGTGGCGTCG | -0.402 | -0.168 | -0.348 | -0.389 | -0.518 | 0.212 | 0.843 | 1.61 | 0.713 | 1.3
12 | CGAACTAGGTGACCAGGACAGTGAAGAGGTTGGA | -0.0348 | -0.436 | -0.313 | -0.307 | -0.898 | 2.67 | 3.98 | 3.34 | 1.03 | 1.94
13 | TCTCGGAGGACACGAAAGGTGAGAGCTCGACATC | 0.988 | 0.364 | -0.458 | -0.112 | -0.994 | 1.22 | 0.346 | 1.01 | 2.1 | 1.25
14 | CCTTACGGGTCACTCTAGGTTATAGCATCGGAGT | 5.09 | 7.69 | 1.83 | 5.58 | 0.329 | 4.68 | 3.33 | 3.69 | 1.3 | 2.76
15 | TCTAGGAGGACACGAAGGTCAGAGCTTTCCAGAG | 1.27 | 0.762 | 0.19 | 0.856 | -0.833 | 2.05 | 0.882 | 2.09 | 2.49 | 2.5
16 | CGAACTAGGTCAAAGTACAGTGAAAGGCGACGTA | 4.69 | 3.09 | 0.303 | 2.45 | 0.12 | 5.46 | 9.58 | 7.61 | 7.01 | 8.33
17 | ATATGTAGGATAGGGTCATTCAGAAAGTAGGGAA | 3.78 | 3.12 | 0.63 | 3.55 | 1.08 | 4.62 | 4.04 | 3.78 | 1.71 | 3.29
18 | TCTTGTAGATCAAAGGTTAAGACAGCCGAAGCCT | 1.72 | 2.27 | 0.473 | 2.31 | -0.101 | 4.74 | 8.11 | 8.23 | 7.63 | 8.39
19 | CGATCTAGGTCAAAGGACAGTGAAAGGCGACGTA | 4 | 2.77 | -0.0244 | 1.53 | -0.237 | 5.27 | 10.3 | 8.3 | 8.39 | 9.24
20 | CCTACGGGGCCAAAGGTCATTGATTCCAATGCTC | 5.67 | 5.59 | 4.4 | 5.16 | 0.715 | 6.04 | 11 | 9.49 | 8.43 | 11.1
21 | CCTTACGGGTCAAGGTAATAGCACGGGTGGTACG | 5.58 | 3.16 | -0.011 | 2.58 | -0.283 | 4.8 | 4.75 | 4.34 | 1.46 | 3.28
22 | CCTCGGAGGACAGAAGGTCAGATCTGTCCGCTTT | 1.34 | 1.57 | 0.283 | 1.25 | -0.347 | 1.62 | 0.155 | 0.812 | -0.772 | 0.0725
23 | CGTCCAAGGTAAGAGAGGTCAGTGAATGCCGAGT | 1.6 | 2.42 | 1.66 | 1.72 | -0.936 | 2.53 | 0.401 | 1.2 | -0.312 | 0.249
